Assay outcomes deposited in PubChem BioAssay by National Center for Advancing Translational Sciences (NCATS).
PI4K2A block: inhibitors of human PI4K2A | Q9BTU6 | purified PI4K2A, ADP-Glo luminescence, 1 h; active compounds read low | activity change, negative = inhibition, % at 76.9 µM | hit rate 0.13% among 420,000 | AID 1346378; in the data active = activity change below about -50%; inconclusive = mostly about -30% to -49%
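PI4K2A activity was measured by ADP-Glo luminescence: enzyme (4 ug/mL stock) and phosphatidylinositol (1.2 mM stock) in Tris pH 7.5/MgCl2/EGTA/Triton X-100 buffer were reacted with ATP (300 microM stock) for one hour at ambient temperature.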
TrxR1 inh: rat TrxR1 inhibition; O89049; recombinant rTrxR1, NADPH fluorescence consumption, selenite substrate; Potency, µM (highest dose often 114 µM), hits mostly inhibitors; hit rate 1% among 390,000; note: nearly all actives have a fitted effect of over 65% in size
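Rat TrxR1 (90 nM in the dispensed reagent) was pre-reduced with 400 uM NADPH for 5 min at room temperature, then incubated with compound for 15 min. After 400 uM selenite was added, NADPH fluorescence (Ex 340/Em 450 nm) was followed for 8 min.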
FBPA coupling cs: coupling enzyme interference in Giardia aldolase counter-screen; coupling enzyme system counterscreen, AmpLite Red fluorescence; activity change, negative = inhibition, % at 58.2 µM, hits read low; hit rate 0.67% among 290,000; in the data active = activity change below about -30%
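First, compound is pin-transferred into glyceraldehyde-3-phosphate coupling-enzyme reagent at 57.5 uM final and held 10 min at RT. Next, substrate, coupling system and AmpLite Red are added. After 20 min RT, fluorescence (525/598 nm) is read.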
GALK inhibitor: blocks human galactokinase activity; hit rate 0.007% among 270,000; P51570; Purified GALK, Kinase-Glo residual ATP luminescence; Potency, µM (top dose mostly 57.5 µM), actives largely listed as inhibitors
Target sequence (P51570 whole entry, looked up): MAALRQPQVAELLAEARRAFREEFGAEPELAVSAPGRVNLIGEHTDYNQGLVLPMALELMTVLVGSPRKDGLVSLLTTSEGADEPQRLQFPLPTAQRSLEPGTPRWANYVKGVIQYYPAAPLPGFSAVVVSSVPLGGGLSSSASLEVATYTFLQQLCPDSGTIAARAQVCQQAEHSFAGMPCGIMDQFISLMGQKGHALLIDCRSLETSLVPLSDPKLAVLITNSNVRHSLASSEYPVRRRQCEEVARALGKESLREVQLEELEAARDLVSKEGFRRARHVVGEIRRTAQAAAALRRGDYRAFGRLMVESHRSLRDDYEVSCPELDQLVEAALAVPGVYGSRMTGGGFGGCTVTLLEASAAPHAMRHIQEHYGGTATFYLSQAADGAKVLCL
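Luminescence from leftover ATP (Ultra-Glo luciferase/luciferin) served as read-out after a 1 h room-temperature reaction of 5 nM GALK with 35 uM ATP and 100 uM galactose.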
Giardia killer: Giardia lamblia killing; hit rate 0.15% among 340,000; AID 540267; activity change, % at 7.66 µM, hits read low; Giardia lamblia trophozoite viability; in the data active = activity change below about -80%; inconclusive = between about -30% and that limit;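 note: parasites exposed to compound for two days anaerobically before the ATP read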
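Viability, read as ATP luminescence: trophozoites at 100 cells/well, compound added, 48 hrs anaerobic at 37 deg C, then 15-30 min room-temperature development before reading.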
TrxR1 substrate: substrates of rat thioredoxin reductase 1 | AID 588456 | Potency, µM (titrated, usually from 114 µM) | hit rate 0.01% among 390,000 | purified TrxR1 substrate turnover, NADPH consumption readout | O89049; note: nearly all actives have a fitted effect of over 50% in size
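Rat TrxR1, dispensed at 90 nM, was prereduced with 400 uM NADPH (final) for 5 min at ~22 deg C, then incubated with compound 15 min before 400 uM selenite. A first-read NADPH fluorescence drop versus no-compound background flagged substrates.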
Numbers stand for hits; - = inactive; ? = inconclusive; . = no result shown; ! = repeats disagree; [ ] = remark or other dose. This is a sample that favours compounds with a hit; in the whole collection about 1.5% have one here. Unless noted, calls come from the whole dose curve; as a rule, active = well fitted curve in the direction sought with a large enough effect; inconclusive = small, poorly fitted or top-dose-only effect, or another doubt; inactive = no such curve, though single readings can be large; an effect the other way counts as inactive or inconclusive.

SMILES | PI4K2A block | TrxR1 inh | FBPA coupling cs | GALK inhibitor | Giardia killer | TrxR1 substrate
CCSc1ncc(Cl)c(C(=O)Nc2ccc(S(=O)(=O)Nc3ncccn3)cc2)n1 | - | - | . | - | - | -
COc1ccccc1CCN1COc2c(cc3c(C)c(C)c(=O)oc3c2C)C1 | - | 89µM | . | . | . | -
O=C(Nc1cccc(C(F)(F)F)c1)c1ccc2nc(-c3ccco3)c(-c3ccco3)nc2c1 | -53 | 5µM | -39 | - | - | -
CCc1ccc2oc(-c3ccc(C)c(NC(=O)COc4ccccc4Cl)c3)nc2c1 | . | - | . | . | . | -
CC(C)(C)NC(=O)NC(=O)CN1CCc2ccccc21 | - | - | -39 | - | - | -
C=C1C=C(C(F)F)n2ncc(C(=O)Nc3ccc(N(CC)CC)cc3)c2N1 | . | - | . | . | . | -
CCC(=O)Nc1nc(CC(=O)Nc2ccccc2OC)cs1 | - | - | - | - | - | -
OC1=C(O)c2nc3ccccc3nc21 | - | 1.3µM | - | - | - | -
CCCN(CCC)C(=O)Cn1c(=O)n(-c2ccc(CC)cc2)c(=O)c2c3c(sc21)CCC3 | - | - | . | . | . | -
CC(C)=CNNC(=O)c1ccc(O)cc1 | . | - | . | . | . | -
COC(=O)C[C@H]1CC[C@@H]2[C@H](COc3ccc(NC(=O)c4ccccc4OC)cc3C(=O)N2C)O1 | - | . | . | . | . | .
Cc1ccc(CN(C)C(=O)c2cc(Br)c(Br)s2)o1 | - | 50µM | - | - | - | -
CCC(NC(C)C)C(O)c1ccc(O)c(O)c1 (centres undefined) | - | ? | -53 | - | - | -
CCCS(=O)(=O)c1ncc(Cl)c(C(=O)N(Cc2ccccc2)Cc2ccco2)n1 | - | 1.8µM | . | . | - | -[0.457 µM]
CCCCC1=CC2=C(c3ccco3)C(=O)C(C)(OC(=O)c3ccc(OC)cc3)C(=O)C2=CN1Cc1ccccc1 (centres undefined) | - | 45µM | - | - | - | -
COc1ccccc1CN1CC(C(=O)N(C)Cc2ccc(C)o2)CCC1=O (centres undefined) | - | 35µM | . | - | - | -
Cc1ccc(S(=O)(=O)CNC(=S)c2ccc3ccccc3c2)cc1 | - | 40µM | - | - | - | -
O=C(O)c1cccc(Cn2c(Cl)c(/C=N/NC(=O)c3ccc(O)cc3)sc2=O)c1 | - | ? | - | . | - | -
CS(=O)(=O)N1CCN(c2ccc(Cl)cc2[N+](=O)[O-])CC1 | - | - | - | - | - | -
COC(=O)c1ccc(NC(=O)c2nc(S(=O)(=O)Cc3cccc(C)c3)ncc2Cl)cc1 | - | 20µM | - | - | - | -
CCOc1ccc(C(N)=O)cc1OC | - | - | - | - | - | -
COc1ccccc1N1C(=O)C2C(c3ccccc3F)NN(C(=O)c3ccc(C)cc3)C2C1=O (centres undefined) | - | 50µM | - | . | - | -
COc1ccc(-c2cc3nc(C)cc(-c4ccc(OC)cc4)n3n2)cc1 | - | - | - | - | - | -
NS(=O)(=O)c1ccc(CCNc2nc3c(-c4cccc(F)c4)nnn3c3ccc(Cl)cc23)cc1 | - | - | . | . | . | -
COc1cc2c(cc1OC)CN(CCOc1ccc(Br)cc1)CC2 | - | - | - | - | - | -
SMILES | PI4K2A block | TrxR1 inh | FBPA coupling cs | GALK inhibitor | Giardia killer | TrxR1 substrate
Cc1ccc2c(c1)c1c3n2CCN(C(=O)c2ccc(C(F)(F)F)cc2)C3CCC1 (centres undefined) | - | - | . | . | . | -
O=C1NC(=S)S/C1=C\c1ccc(SCc2ccco2)o1 | - | 8.9µM | - | . | - | -
CCOc1ccc(-c2cc(CCCC(=O)NCCc3ccc(SC)cc3)no2)cc1 | - | - | . | . | . | -
Cn1cnc([N+](=O)[O-])c1S(=O)(=O)c1ccc(Cl)cc1 | - | 0.32µM | - | - | - | -
O=C1c2cccc(O)c2C(=O)c2c(O)cccc21 | - | . | - | . | . | .
CS(=O)(=O)N1CCN(c2ccc([N+](=O)[O-])c3cccnc23)CC1 | - | - | - | - | -82 | -
CC(C)Oc1ccc(-c2nc(-c3cccnc3)no2)cc1 | . | - | . | . | . | -[0.0914 µM]
CCCCn1c(SCC(=O)Nc2sc3c(c2C(N)=O)CCC3)nnc1-c1ccccc1 | - | 35µM | . | . | - | -
CCOc1ccc(C2Nc3cccc4cccc(c34)N2)cc1OC | - | 28µM | - | - | - | -
COc1ccccc1CN1CC(C(=O)N(C)Cc2ccncc2C)CCC1=O (centres undefined) | - | - | . | - | - | -
Cc1ccc2cc(CN(Cc3ccco3)S(=O)(=O)c3c(C)ccc4nsnc34)c(=O)[nH]c2c1 | - | 13µM | - | - | - | -
Cc1[nH]n(-c2ncc(-c3ccccc3)s2)c(=O)c1C(c1ccc(Br)cc1)C(C#N)C#N (centres undefined) | - | 32µM | - | - | - | -
CC(C)(C)c1ccc(S(=O)(=O)N2CCCC(C(=O)NCCN3CCC(Cc4ccccc4)CC3)C2)cc1 (centres undefined) | - | . | . | . | . | .
Cc1cc2ccccc2n1CCNC(=O)c1ccc(Br)o1 | - | 10µM | - | - | - | -
COC(=O)Cc1cc(=O)n2[nH]c(C(F)(F)F)nc2n1 | - | - | -34 | - | - | -
O=C(COC(=O)c1ccc(S(=O)(=O)NCc2ccco2)cc1)Nc1ccc(Cl)cn1 | -52 | - | - | - | - | -
Cc1cc(S(=O)(=O)Nc2ccc(-c3ccc(N4CCCCC4)nn3)cc2)c(C)cc1Cl | - | - | . | . | . | -
CC(C)(C)C(=O)/C(=C/c1ccncc1)n1cncn1 | - | 18µM | - | - | - | -
CCOc1cc(/C=C\[N+](=O)[O-])ccc1OCC(=O)N1CCOCC1 | - | 8.9µM | - | - | - | -
Cc1ccnc(NC(c2ccccc2)c2ccc3cccnc3c2O)c1 (centres undefined) | - | - | . | . | ? | -
CN(C)c1ccc(-c2c(C3C4C=CCCC4(C)C(=O)N3Cc3ccccc3)ccc3ccccc23)cc1 (centres undefined) | . | - | - | . | - | -
CCCC(=O)N(c1ccc2oc(=O)sc2c1)S(=O)(=O)c1ccccc1 | -50 | - | - | - | - | -
